The values that follow come from PubChem BioAssay (NCI).

About 83,000 compounds went through this panel and 20% of them were active in at least one assay; those are over-represented in the sample as a whole.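 Values shown are percent growth following 48 h exposure of cells in 96-well plates to a single concentration of compound; below 10 was considered active.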 A number with no mark means an inactive call. Calls of active or inactive are those of the source.

Test systems include NCI-H23 lung; NCI-H226 lung; NCI-H322M lung; HOP-62 NSCLC; NCI-H460 lung; HOP-92 NSCLC; NCI-H522 lung; A549/ATCC NSCLC; 786-0 renal; COLO 205 colon.
What all share (test): NCI-60 one-dose screen, 48 h (100 = growth as untreated, 0 = no growth, -100 = all killed)
Common to all, as to conditions: 10 µM unless noted

Turning to `Brc1ccc(-c2cc(-c3ccc4c(c3)OCCO4)n[nH]2)s1`, the growth in the experiment on NCI-H23 lung is 40.6%; with NCI-H226 lung it was 75.4%; in the experiment with NCI-H322M lung, 42.7%; in the experiment on HOP-62 NSCLC it was 51.3%; in the experiment with NCI-H460 lung, 14.3%; in the experiment with HOP-92 NSCLC, 64.2%. Besides, the growth with NCI-H522 lung was 20.9%; in the experiment on A549/ATCC NSCLC it was 33.3%; with 786-0 renal it was 73.5%; in the experiment on COLO 205 colon it was 28.7%.
As to `Oc1[nH]c2ccc(Cl)cc2c1N=Nc1nc(N=Nc2c(O)[nH]c3ccc(Cl)cc23)nc(N2CCOCC2)n1`, the growth is 17.2% in the experiment on NCI-H23 lung; 57.3% with NCI-H226 lung; 78.1% in the experiment with NCI-H322M lung; 37.6% in the experiment on HOP-62 NSCLC; 88.2% with NCI-H460 lung; 26% with HOP-92 NSCLC. The growth was 5.09% (active) in the experiment with NCI-H522 lung, 101% with A549/ATCC NSCLC, 73.7% with 786-0 renal and 48.7% in the experiment on COLO 205 colon.
For the compound `COC(=O)CCSC1=C(C)C(=O)c2ccccc2C1=O`, the growth was 71.3% in the experiment on NCI-H23 lung; 86.7% in the experiment with NCI-H226 lung; 99% with NCI-H322M lung; 107% with HOP-62 NSCLC; 101% in the experiment on NCI-H460 lung; 88.6% with HOP-92 NSCLC. Further, the growth with NCI-H522 lung was 62.4%; in the experiment with A549/ATCC NSCLC, 106%; in the experiment on 786-0 renal it was 103%; in the experiment with COLO 205 colon it was 120%.
For the compound `CCc1cc(O)ccc1Nc1cc(-c2ccc(-n3cccn3)cc2)[nH]n1`, the growth in the experiment on NCI-H23 lung is 74.7%; in the experiment with NCI-H226 lung, 87.3%; in the experiment with NCI-H322M lung, 64%; in the experiment on HOP-62 NSCLC, 37%; in the experiment on NCI-H460 lung, 45%; with HOP-92 NSCLC, 139%. For the same compound, the growth in the experiment on NCI-H522 lung was 38%; in the experiment on A549/ATCC NSCLC, 56.2%; in the experiment on 786-0 renal it was 84.9%; in the experiment with COLO 205 colon, 49.8%.
With `CCOC(=O)Nc1ccc2c(ccn2C(=O)c2cccc(F)c2)c1`, the growth with NCI-H23 lung was 41.4%; in the experiment with NCI-H226 lung, 53.5%; in the experiment on NCI-H322M lung, 61.8%; in the experiment on HOP-62 NSCLC, 35.2%; in the experiment on NCI-H460 lung, 14.8%; in the experiment with HOP-92 NSCLC, 76%. In addition, the growth was 0.367% (active) in the experiment on NCI-H522 lung, 47.6% in the experiment with A549/ATCC NSCLC, 57.5% in the experiment with 786-0 renal and -3.54% (active) in the experiment on COLO 205 colon.
In the case of `Clc1ccc2[nH]cc(-c3cncn3CCc3ccc4c(c3)OCO4)c2c1`, the growth was 62.9% with NCI-H23 lung; 56.8% in the experiment on NCI-H226 lung; 75.5% in the experiment with NCI-H322M lung; 85.5% in the experiment with HOP-62 NSCLC; 81.6% in the experiment with NCI-H460 lung; 9.07% (active) in the experiment on HOP-92 NSCLC. Moreover, the growth was 69.2% in the experiment on NCI-H522 lung, 73.2% with A549/ATCC NSCLC, 73.7% in the experiment on 786-0 renal and 80.5% in the experiment with COLO 205 colon.
In the case of `CCN(CC)CCOc1ccc(C(=C(C)c2ccc(OC)cc2)c2ccc(OCCN(CC)CC)cc2)cc1`, the growth was 57.8% with NCI-H23 lung; 61.2% in the experiment with NCI-H226 lung; 33.5% with NCI-H322M lung; 4.72% (active) in the experiment with HOP-62 NSCLC; 1.96% (active) in the experiment with NCI-H460 lung; -4.16% (active) in the experiment on HOP-92 NSCLC. Also, the growth in the experiment with NCI-H522 lung is -4.16% (active); with A549/ATCC NSCLC, 12.3%; with 786-0 renal, -51.1% (active); in the experiment with COLO 205 colon, -56.5% (active).
Take `CCN(CC)S(=O)(=O)c1ccc(-c2nc(C(Cl)Cl)nc3cc(-c4ccc(F)cc4)nn23)cc1`: the growth was 21.7% in the experiment with NCI-H23 lung; 77.3% in the experiment with NCI-H226 lung; 41.4% in the experiment with NCI-H322M lung; 10.3% in the experiment on HOP-62 NSCLC; 10.2% in the experiment on NCI-H460 lung; -3.41% (active) with HOP-92 NSCLC. Besides, the growth with NCI-H522 lung was 79.3%; in the experiment with A549/ATCC NSCLC it was 17.8%; with 786-0 renal, 76.5%; with COLO 205 colon it was 8.9% (active).
On to `CN(C)c1ccc(-c2cc(-c3c[nH]c4ccccc34)nc(N)c2C#N)cc1`, for which the growth in the experiment on NCI-H23 lung was 54.8%; in the experiment with NCI-H226 lung, 62.8%; in the experiment on NCI-H322M lung, 69.5%; in the experiment with HOP-62 NSCLC it was 33.3%; in the experiment with NCI-H460 lung it was 7.07% (active); in the experiment on HOP-92 NSCLC, 27.5%. For the same compound, the growth is 2.93% (active) in the experiment on NCI-H522 lung, 25.4% in the experiment with A549/ATCC NSCLC, 17.5% in the experiment with 786-0 renal and 22.1% in the experiment on COLO 205 colon.
For the compound `CC(=O)N(O)CCCCCNC(=O)CCC(=O)N(O)CCCCCNC(=O)CCC(=O)N(O)CCCCCN(CCCCCCCCCC[P+](c1ccccc1)(c1ccccc1)c1ccccc1)CCCCCCCCCC[P+](c1ccccc1)(c1ccccc1)c1ccccc1`, the growth with NCI-H23 lung is -16.5% (active); with NCI-H226 lung it was -6.05% (active); with NCI-H322M lung, -28.9% (active); with HOP-62 NSCLC it was 7.35% (active); with NCI-H460 lung, -12.4% (active); in the experiment with HOP-92 NSCLC, -18.4% (active). Moreover, the growth in the experiment with NCI-H522 lung was -18.8% (active); in the experiment on A549/ATCC NSCLC it was 9% (active); with 786-0 renal it was 21.5%; in the experiment with COLO 205 colon it was -43.4% (active).
Regarding `CCC1=Cc2c(OC)cccc2OC12C=Cc1c(OC)cccc1O2` (stereo not given), the growth was 39.7% in the experiment with NCI-H23 lung; 58.3% in the experiment on NCI-H226 lung; 43.9% in the experiment on NCI-H322M lung; 43.2% in the experiment with HOP-62 NSCLC; 7.72% (active) with NCI-H460 lung; 44% in the experiment with HOP-92 NSCLC. Moreover, the growth in the experiment on NCI-H522 lung is 14.4%; in the experiment with A549/ATCC NSCLC, 25.3%; in the experiment on 786-0 renal it was 50.1%; in the experiment on COLO 205 colon it was 17.2%.
Turning to `CN1CCN(c2ccc(Nc3nc(NCCCNS(=O)(=O)c4ccc(Cl)cc4)c4sccc4n3)cc2)CC1`, the growth was 65% in the experiment on NCI-H23 lung; 99.6% with NCI-H226 lung; 33.7% in the experiment with NCI-H322M lung; 52.5% in the experiment with HOP-62 NSCLC; 7.38% (active) with NCI-H460 lung; 49.4% in the experiment on HOP-92 NSCLC. Also, the growth was -65.8% (active) in the experiment with NCI-H522 lung, 21.9% in the experiment with A549/ATCC NSCLC, -43.2% (active) with 786-0 renal and -38.3% (active) with COLO 205 colon.
Take `COc1ccc(/C=N/NC(=O)c2c(N)nn(C)c2Nc2ccccc2)cc1Oc1ccccc1`: the growth is 90.4% in the experiment on NCI-H23 lung; 91.9% with NCI-H226 lung; 89.4% in the experiment on NCI-H322M lung; 96.5% in the experiment on HOP-62 NSCLC; 102% with NCI-H460 lung; 51.3% in the experiment on HOP-92 NSCLC. Further, the growth in the experiment with NCI-H522 lung is 93.8%; in the experiment with A549/ATCC NSCLC, 89.1%; with 786-0 renal, 101%; in the experiment with COLO 205 colon it was 117%.
